{"source": "PubChem BioAssay (NCI)", "note": "About 79,000 compounds went through this panel and 15% of them were active in at least one assay; those are over-represented in the sample as a whole. Active and inactive are the calls of the source. Rule as the data show it: active = growth inhibition above about 70%; inactive = the rest.", "data": [{"assay": "NCI Yeast Anticancer Drug Screen. Data for the rad50 strain (AID 155);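 also: 0% = growth of vehicle-only cultures of the same strain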", "settings": "S. cerevisiae rad50 strain growth inhibition; at 50.0 µM; stronger effect = higher value", "outline": "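A DNA repair-deficient yeast mutant serves as the test organism; compound-induced growth inhibition is calculated against vehicle-treated cells.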", "values": [{"molecule": "CN(C)CCC(=O)Cc1ccccc1", "growth inhibition": "-8.8% (inactive)"}, {"molecule": "O=S(=O)(O)c1cccc2cccc(Nc3ccccc3)c12", "growth inhibition": "-0.5% (inactive)"}, {"molecule": "O=C(CC1Sc2ccccc2NC1=O)Nc1cc(Cl)ccc1Cl", "note": "(stereo not given)", "growth inhibition": "-2.6% (inactive)"}, {"molecule": "Nc1ccc(N=Nc2ccncc2)c2ccccc12", "growth inhibition": "31.7% (inactive)"}, {"molecule": "Cc1ccc2occ(/C=N/NC(N)=S)c(=O)c2c1", "growth inhibition": "-11.4% (inactive)"}, {"molecule": "CC1=CC(C)S(=O)(=O)C1", "note": "(stereo not given)", "growth inhibition": "-38.4% (inactive)"}, {"molecule": "O=S(=O)(O)c1ccc2c(N=Nc3cccc4ccccc34)c(O)c(S(=O)(=O)O)cc2c1", "growth inhibition": "-2.35% (inactive)"}, {"molecule": "C/C(C#N)=C1/Nc2ccccc2NC1=O", "growth inhibition": "0.55% (inactive)"}, {"molecule": "OC(CCN1CCC2CCC(C2)C1)(c1ccccc1)c1ccc(Cl)cc1", "note": "(stereo not given)", "growth inhibition": "-4.55% (inactive)"}, {"molecule": "c1ccc2c(c1)CCc1cc3cc4c(nc3nc1-2)-c1ccccc1CC4", "growth inhibition": "-14.4% (inactive)"}, {"molecule": "COc1ccc(C2C(=O)C(Cl)N2Nc2nc(C)cc(=O)[nH]2)cc1OC", "note": "(stereo not given)", "growth inhibition": "1.45% (inactive)"}, {"molecule": "O=C(OC(c1ccccc1)c1ccccc1)c1ccccc1C(=O)c1ccccc1", "growth inhibition": "-18.6% (inactive)"}, {"molecule": "NCS(=O)(=O)O", "growth inhibition": "-12.8% (inactive)"}, {"molecule": "COc1ccc2nc(NCCNCCO)cc(NCCNCCO)c2c1", "growth inhibition": "-12.2% (inactive)"}, {"molecule": "COc1cc(C(c2c(O)c3ccccc3oc2=O)N2CCCC2)cc(OC)c1OC", "note": "(stereo not given)", "growth inhibition": "-1.2% (inactive)"}, {"molecule": "CCCCCCCCCCCCOc1ccc2ccccc2c1", "growth inhibition": "-7.2% (inactive)"}, {"molecule": "CSC12CC3C(=O)C=C[C@@H](O)[C@@H]3N1C(=O)C1(SC)CC3C(=O)C=C[C@@H](O)[C@@H]3N1C2=O", "note": "(stereo not given in full)", "growth inhibition": "64.3% (inactive)"}, {"molecule": "CC(=O)/C=C/N(C)c1ccc(O)cc1", "growth inhibition": "40.6% (inactive)"}, {"molecule": "CCNC(=O)c1cc2ccccc2cc1O", "growth inhibition": "1.4% (inactive)"}, {"molecule": "Cc1ccc(S(=O)(=O)OCC2CCC(COS(=O)(=O)c3ccc(C)cc3)O2)cc1", "note": "(stereo not given)", "growth inhibition": "-4.9% (inactive)"}, {"molecule": "O=C1CC(CC(=O)c2ccc(Br)cc2)C(=O)/C1=C(/O)c1ccc(Br)cc1", "note": "(stereo not given)", "growth inhibition": "21.7% (inactive)"}, {"molecule": "OC1(Cl)c2cccc3cccc(c23)C1(O)Cl", "note": "(stereo not given)", "growth inhibition": "-0.8% (inactive)"}, {"molecule": "O=C(NC1C2CC3CC(C2)CC1C3)c1cc(/C=C/c2ccccc2)[nH]c(=S)n1", "note": "(stereo not given)", "growth inhibition": "15.1% (inactive)"}, {"molecule": "Nc1nc2c(c(=O)[nH]1)CN(c1ccc(S(N)(=O)=O)cc1)CN2", "growth inhibition": "25.9% (inactive)"}, {"molecule": "COc1cc(OC)cc(C(=O)NN)c1", "growth inhibition": "19% (inactive)"}, {"molecule": "COc1ccc(C2=C(c3ccccc3)C(C)(C)Oc3ccc4ccccc4c32)cc1", "growth inhibition": "-44.8% (inactive)"}, {"molecule": "O=C(CN1CCCCC1)NC(=O)N/N=C\\c1ccco1", "growth inhibition": "0.1% (inactive)"}, {"molecule": "O=C(c1cccs1)c1ccc2ccccc2c1C(=O)O", "growth inhibition": "-6.95% (inactive)"}, {"molecule": "CC1(C)OCC(C2OC3OC(C)(C)OC3C2OP(=O)(N2CC2)N2CC2)O1", "note": "(stereo not given)", "growth inhibition": "-16.1% (inactive)"}, {"molecule": "COC(=O)C1CCC(=O)N1CN(C(C)=O)c1ccccc1", "note": "(stereo not given)", "growth inhibition": "10.1% (inactive)"}, {"molecule": "O=C1C2=Cc3ccccc3OC2(O)Oc2ccc(O)cc21", "note": "(stereo not given)", "growth inhibition": "8.5% (inactive)"}, {"molecule": "O=S(=O)(Cc1ccccc1)C(I)c1ccccc1", "note": "(stereo not given)", "growth inhibition": "82.2% (active)"}, {"molecule": "O=c1[nH]c2cc(Cl)ccc2c2cc(Cl)ccc12", "growth inhibition": "39.9% (inactive)"}, {"molecule": "CCOC(=O)C(CN)c1ccccc1", "note": "(stereo not given)", "growth inhibition": "-9.15% (inactive)"}, {"molecule": "O=[N+]([O-])c1c(Nc2ccccc2)ncnc1Nc1ccccc1", "growth inhibition": "-33.9% (inactive)"}, {"molecule": "COC(C)C(NC(=O)C1CCCN1C)C1OC(SCCOC(=O)c2ccccc2O)C(O)C(O)C1O", "note": "(stereo not given)", "growth inhibition": "8.3% (inactive)"}, {"molecule": "CCCCOC(=O)NC(=O)c1cn(CCCOC(=O)CCCCCCCCC(=O)OCCCn2cc(C(=O)NC(=O)OCCCC)c(=O)[nH]c2=O)c(=O)[nH]c1=O", "growth inhibition": "-23.2% (inactive)"}, {"molecule": "O=[N+]([O-])c1ccc(NN=C2CCCCCC2)c([N+](=O)[O-])c1", "growth inhibition": "5.95% (inactive)"}, {"molecule": "CN(C)c1ccc(/C=C/C=C(/C#N)c2ccccc2)cc1", "growth inhibition": "14.8% (inactive)"}, {"molecule": "O=C(NCCN1CCCC1)Nc1ccccc1Cl", "growth inhibition": "4.6% (inactive)"}]}]}
